The source of these data is PubChem BioAssay (NCATS).

SMILES strings stand for the structures. Values without a mark were called inactive. Results filed as inconclusive are left out. Activity calls are given as the source filed them. Unless noted, calls follow the shape of the dose curve; as a rule, active = well fitted curve in the direction sought with a large enough effect; inconclusive = small, poorly fitted or top-dose-only effect, or another doubt; inactive = no such curve, though single readings can be large; an effect the other way counts as inactive or inconclusive.

Assay [1] in a line: Cell Viability - Hek293 (AID 427;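 active = compounds whose dose-response curve shows a full or clear partial loss of cell viability, called from curve shape rather than a numeric limit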;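 also: potency is read from the fitted curve at half-maximal effect; cells exposed to compound for 40 hours at 37 °C before reading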). Conditions: qHTS. Put shortly:
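Luminescent ATP read-out (CellTiter-Glo, 20 min RT) after 40 hr compound exposure at 37 °C in complete medium. Signal normalized to DMSO (basal) and 100 uM tamoxifen (100% inhibition); concentration-response fitted with the standard Hill equation to give AC50.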
Background: In qHTS, concentration-response curves come from the screen itself.

The nature of assay [2]: Cell Viability - NIH 3T3 (AID 541).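 Also: plate controls were DMSO alone for no effect and tamoxifen positive control for full effect; nearly all actives have a fitted effect of over 25% in size.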 To be noted: NIH 3T3 cell viability, qHTS; activity change, negative = cytotoxicity: at 92.2 µM (top of the series). The method, boiled down: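 Cells seeded at 1000/well, rested 5 hr at 37 °C, then dosed and incubated 40 hr at 37 °C. CellTiter-Glo added, 20 min room temperature, luminescence read. AC50 by Hill fit.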
The nature of assay [3]: Cell Viability - SH-SY5Y (AID 544).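 Also: 0% = DMSO alone and -100% = 100 µM tamoxifen; nearly all actives have a fitted effect of over 55% in size.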 To be noted: SH-SY5Y neuroblastoma cell viability; viability change, negative = cytotoxic: at 92.2 µM (top of the series). The method, boiled down: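 Cells were plated at 1500 per well and allowed 5 hr at 37 °C. Compounds were added across a concentration range and incubated 40 hr at 37 °C. CellTiter-Glo was added for 20 min at room temperature before luminescence reading.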

Assay [4] in a line: Cellular Toxicity (caspase-3) BJ (AID 658). Conditions: BJ fibroblasts, luminescence; Potency: caspase-3 activation; series mostly up to 91.7 µM. Put shortly: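 qHTS, BJ fibroblasts, 1000 cells/well; 5 hr preincubation, 16 hr compound, 37 °C; Caspase-Glo 3/7 reagent, 1 hr RT; luminescence. DMSO = 0%, 10 uM staurosporine = 100%. Hill-equation AC50.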
Assay [5] addresses Glucocorticoid receptor (Homo sapiens) (UniProt P04150). Description: qHTS assay for small molecule agonists of glucocorticoid receptor signaling (AID 588532; active = well fitted curve in the direction sought with a large enough effect in the signal ratio, with a control signal flat; the % refers to the signal ratio;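 also: 100% = dexamethasone at 0.1 µM and 0% = DMSO only wells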). Conditions: HeLa MMTV-bla, beta-lactamase ratio, agonist, 18 h; stronger effect = higher value; percent of dexamethasone control, DMSO zero. Put shortly: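 Cells were plated and rested 3-5 h at 37 C, compounds were added in titration and incubated 18 h, then CCF4 substrate was loaded for 2 h at RT before reading blue/green fluorescence. EC50 came from Hill-equation fitting.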

For assay [6], the target named is Vitamin D3 receptor (Homo sapiens) (UniProt P11473). Description: qHTS assay for small molecule antagonists of vitamin D receptor signaling (AID 588541; calls by dose curve;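 also: receptor activated by calcitriol during compound treatment; % is scaled to controls: 0 for no effect and ±100 for the full control effect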). To be noted: HEK293T VDR-UAS-bla, beta-lactamase ratio, antagonist mode; series mostly up to 76.7 µM. Put shortly: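 VDR-UAS-bla HEK293T cells in 2% charcoal-stripped FBS were stimulated with 1-alpha,25-dihydroxyvitamin D3 (3 nM final) plus compound for 16 h at 37 C. The beta-lactamase CCF4 readout was normalized to 50 nM agonist and DMSO, and Hill fits gave IC50.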

The target is the same in assay [7]. Description: qHTS assay for small molecule agonists of vitamin D receptor signaling (AID 588543; calls by dose curve;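 also: 0% = DMSO basal and 100% = reference agonist control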). To be noted: HEK293T VDR-UAS-bla, beta-lactamase ratio, 16 h; series mostly up to 76.8 µM. The method, boiled down:
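Measured: β-lactamase reporter activity (CCF4, 405 nm excitation, 460/530 nm emission) in HEK293T VDR-UAS-bla cells after 16 h compound exposure at 37 °C. Normalization against 50 nM 1α,25-dihydroxyvitamin D3 and DMSO; Hill-fit EC50.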

Assay [8] concerns the target Thyroid hormone receptor beta (Homo sapiens) (UniProt P10828). Description: qHTS assay for small molecule agonists of thyroid hormone receptor beta signaling (AID 588545; calls by dose curve;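 also: 0% = DMSO only and 100% = 10 nM T3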). To be noted: TR-UAS-bla GripTite HEK 293, beta-lactamase ratio, agonist mode, 18 h; series mostly up to 76.7 µM. The method, boiled down: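 Compounds were tested as agonists in TR-UAS-bla-GripTite HEK 293 cells. After 18 hrs at 37 C, CCF4 substrate was added and fluorescence read after 2 hrs at room temperature.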

Assay [9] has as its target Voltage-gated inwardly rectifying potassium channel KCNH2 (Homo sapiens) (UniProt Q12809). Description: qHTS Assay for Small Molecule Inhibitors of the Human hERG Channel Activity (AID 588834).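 Also: top concentration of the series differs between compounds; % is scaled to controls: 0 for no effect and ±100 for the full control effect; lower thallium flux fluorescence means stronger hERG block; nearly all actives have a fitted effect of over 50% in size.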 To be noted: U2OS BacMam hERG, FluxOR thallium flux fluorescence; series mostly up to 92.2 µM. Put shortly:
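Homogeneous FluxOR thallium flux assay using hERG-expressing U2OS cells (BacMam). Compound treatment about 10 minutes preceded stimulation; reduced fluorescence taken as channel block.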

Assay [10] is described as follows: qHTS assay for small molecule agonists of the antioxidant response element (ARE) signaling pathway (AID 651741; active = well fitted activation curve with a large enough effect in the signal ratio; the % refers to the signal ratio; also: % of control where 0% means no effect). To be noted: HepG2 ARE-bla reporter, beta-lactamase FRET ratio, 16 h; series mostly up to 96 µM. The method, boiled down:
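Stably integrated ARE-beta-lactamase reporter HepG2 cells; 16 h compound incubation, 37 C; LiveBLAzer FRET substrate 2 h at room temperature; fluorescence intensity.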

The nature of assay [11]: qHTS assay for small molecule activators of the p53 signaling pathway (AID 651743; active = well fitted activation curve with a large enough effect in the signal ratio, not every such curve was filed as active; the % refers to the signal ratio; also: % of control where 0% means no effect). Conditions: HCT-116 p53RE-bla, beta-lactamase FRET ratio, 16 h; activation: stronger effect = higher value. The method, boiled down:
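Following 16 hours of compound exposure at 37 C, HCT-116 cells bearing the p53RE-bla reporter were loaded with LiveBLAzer B/G FRET substrate for 2 hours at room temperature and fluorescence intensity was recorded.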

Assay [12] is described as follows: qHTS assay for small molecule activators of the nuclear factor-kappa B (NF-kB) signaling pathway (AID 651749; active = well fitted activation curve with a large enough effect in the signal ratio; the % refers to the signal ratio; also: % of control where 0% means no effect). To be noted: NF-kB-bla ME-180 cells, beta-lactamase FRET ratio, 16 h; stronger effect = higher value. Put shortly: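 In this qHTS format, compounds acting as activators increase NF-kB-driven beta-lactamase in ME-180 cells, measured as disrupted FRET after 16 hr exposure at 37C and 5% CO2.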

Assay [13] addresses Tumor necrosis factor (Homo sapiens) (UniProt P01375). Description: qHTS assay to identify small molecules that stimulate Tumor Necrosis Factor-alpha (TNF-alpha) secretion (AID 651757; active = well fitted curve in the direction sought with a large enough effect in the signal ratio; the % refers to the signal ratio; also: 0% is about no effect). Conditions: Human cells, HTRF 665/615 ratio; series mostly up to 92.2 µM. The method, boiled down:
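Human monocytic THP-1 cells are plated, treated with compound and held at 37 C for 17 hrs. Labeled anti-TNF-alpha antibody mixture is then added; after 3 hr at room temperature, TR-FRET signal reports secreted TNF-alpha.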

A short description of assay [14]: qHTS assay for small molecule activators of the human pregnane X receptor (PXR) signaling pathway (AID 720659; call rule not given here; also: 0% is about no effect). To be noted: DPX-2 HepG2 CYP3A4-luciferase, 24 h; series mostly up to 92.3 µM.
Assay [15] can be described thus: qHTS assay for small molecule antagonists of the retinoid-related orphan receptor gamma (ROR-gamma) signaling pathway - cell viability counter screen (AID 720652; active = well fitted curve in the direction sought with a large enough effect in the repeat runs; an effect the other way counts as inactive or inconclusive;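 also: CHO reporter cells with doxycycline-induced ROR-gamma expression; compound exposure lasted 16 hr before ATP read; % is scaled to controls: 0 for no effect and ±100 for the full control effect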). To be noted: RORgamma reporter cell line viability counter screen; series mostly up to 92.2 µM. The method, boiled down:
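Steps: seed CHO cells bearing TET-inducible ROR and ROR response element-luciferase; rest 5 hr at 37 C; add compound, then doxycycline; incubate 16 hr; add CellTiter-Glo and read luminescence as ATP-based viability.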

The nature of assay [16]: Cell Viability - Jurkat (AID 426;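 active = dose-dependent loss of cell ATP signal giving a full or clear fitted curve, ranked by lower potency value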;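 also: potency is read from the fitted curve at half-maximal effect; cells exposed to compound for 40 hours at 37 °C before ATP read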). Conditions: qHTS. The method, boiled down: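 Cells of the human T-cell leukemia line Jurkat (E6-1) are seeded at 5000 per well, treated with compound across a concentration range for 40 hours at 37 °C, then lysed with CellTiter-Glo; luminescence reports ATP.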
Assay [17] can be described thus: Cellular Toxicity (caspase-3) MRC-5 (AID 659). To be noted: MRC-5 cells, luminescence, normalized: DMSO 0%, 10 µM staurosporine 100%; series mostly up to 91.7 µM. The method, boiled down:
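MRC-5 fibroblasts, 1500/well; 16 h cpd, 37 °C; Caspase-Glo 3/7, 1 h RT; lumi read. Norm: DMSO = 0%, 10 uM staurosporine = 100%. Hill-fit AC50 from qHTS conc-response.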

Assay [18] deals with Cytochrome P450 3A4 (Homo sapiens) (UniProt P08684). Description: qHTS Assay for Inhibitors and Substrates of Cytochrome P450 3A4 (AID 884). Also: % is scaled to controls: 0 for no effect and ±100 for the full control effect; nearly all actives have a fitted effect of over 50% in size. Conditions: recombinant CYP3A4, Luciferin-PPXE luminescence; series mostly up to 57.1 µM. Put shortly: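 Luminescent readout of luciferin produced by CYP3A4 (20 nM) dealkylation of Luciferin-PPXE, 25 uM (its KM). NADPH-driven reaction ran 60 min at RT after 10 min compound preincubation; data scaled to 57 uM ketoconazole as 100% inhibition.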

Assay [19] deals with Nuclear receptor ROR-gamma (Homo sapiens) (UniProt P51449). Description: qHTS assay for small molecule antagonists of the retinoid-related orphan receptor gamma (ROR-gamma) signaling pathway (AID 651802).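 Also: CHO cells with doxycycline-induced ROR-gamma expression; % is scaled to controls: 0 for no effect and ±100 for the full control effect; nearly all actives have a fitted effect of over 60% in size.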 Conditions: ROR-gamma antagonist cell reporter assay; series mostly up to 92.2 µM. Put shortly:
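Steps: cells dispensed; compound or DMSO transferred by pin tool; doxycycline added to induce the ROR response element-driven luciferase; plates held 16hr at 37C; ONE-Glo added and luminescence measured.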

Assay [20] is described as follows: qHTS assay for small molecule disruptors of the mitochondrial membrane potential - 1 hr assay (AID 651754; calls by dose curve; also: % is scaled to controls: 0 for no effect and ±100 for the full control effect; nearly all actives have a fitted effect of over 35% in size). Conditions: series mostly up to 92.2 µM. Put shortly:
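Loss of mitochondrial potential shifts the cationic dye from red mitochondrial aggregates to green cytoplasmic monomers. Cells (HepG2) are treated with compound for 1 hr before a 30 min dye incubation at 37C.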

Chain of Thyroid hormone receptor beta (Homo sapiens) (P10828 whole entry, looked up): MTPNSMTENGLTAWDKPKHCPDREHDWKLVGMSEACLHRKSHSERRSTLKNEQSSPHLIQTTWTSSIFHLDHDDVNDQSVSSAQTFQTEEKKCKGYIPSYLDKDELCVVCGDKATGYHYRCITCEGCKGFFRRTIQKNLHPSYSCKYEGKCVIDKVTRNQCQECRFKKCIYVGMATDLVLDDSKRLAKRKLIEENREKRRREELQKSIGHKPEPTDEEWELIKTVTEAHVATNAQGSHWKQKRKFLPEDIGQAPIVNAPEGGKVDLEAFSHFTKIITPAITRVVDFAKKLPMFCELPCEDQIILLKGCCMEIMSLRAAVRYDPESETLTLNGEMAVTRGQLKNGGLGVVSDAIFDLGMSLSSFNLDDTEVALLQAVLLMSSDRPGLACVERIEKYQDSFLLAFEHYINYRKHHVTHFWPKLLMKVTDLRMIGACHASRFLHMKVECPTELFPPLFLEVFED
Chain of Vitamin D3 receptor (Homo sapiens) (P11473 whole entry, looked up): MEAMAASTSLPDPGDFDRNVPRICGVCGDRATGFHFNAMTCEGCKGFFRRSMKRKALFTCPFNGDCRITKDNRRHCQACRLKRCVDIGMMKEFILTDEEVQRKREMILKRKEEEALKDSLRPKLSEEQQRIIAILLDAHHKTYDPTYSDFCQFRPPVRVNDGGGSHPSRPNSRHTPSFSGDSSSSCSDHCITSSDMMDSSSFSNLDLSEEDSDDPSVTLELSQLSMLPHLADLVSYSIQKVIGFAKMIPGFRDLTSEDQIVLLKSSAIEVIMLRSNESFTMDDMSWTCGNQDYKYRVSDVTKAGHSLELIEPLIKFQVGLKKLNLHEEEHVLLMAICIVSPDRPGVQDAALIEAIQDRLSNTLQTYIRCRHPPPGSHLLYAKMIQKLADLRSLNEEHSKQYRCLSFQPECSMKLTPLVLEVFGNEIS
Chain of Nuclear receptor ROR-gamma (Homo sapiens) (P51449 whole entry, looked up): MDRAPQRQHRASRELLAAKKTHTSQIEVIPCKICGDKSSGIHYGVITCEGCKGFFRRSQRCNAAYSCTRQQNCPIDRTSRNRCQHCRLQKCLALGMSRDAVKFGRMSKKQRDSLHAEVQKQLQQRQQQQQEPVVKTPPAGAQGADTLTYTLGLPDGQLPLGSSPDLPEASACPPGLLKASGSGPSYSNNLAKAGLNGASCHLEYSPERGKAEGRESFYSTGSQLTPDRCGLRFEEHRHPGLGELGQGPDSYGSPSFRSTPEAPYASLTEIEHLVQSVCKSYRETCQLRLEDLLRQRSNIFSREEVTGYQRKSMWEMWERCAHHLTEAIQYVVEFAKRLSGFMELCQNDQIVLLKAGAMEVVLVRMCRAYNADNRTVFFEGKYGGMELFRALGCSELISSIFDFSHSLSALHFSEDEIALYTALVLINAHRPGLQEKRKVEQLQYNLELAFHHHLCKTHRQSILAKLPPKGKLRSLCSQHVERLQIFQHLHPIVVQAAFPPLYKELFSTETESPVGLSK
Chain of Cytochrome P450 3A4 (Homo sapiens) (P08684 whole entry, looked up): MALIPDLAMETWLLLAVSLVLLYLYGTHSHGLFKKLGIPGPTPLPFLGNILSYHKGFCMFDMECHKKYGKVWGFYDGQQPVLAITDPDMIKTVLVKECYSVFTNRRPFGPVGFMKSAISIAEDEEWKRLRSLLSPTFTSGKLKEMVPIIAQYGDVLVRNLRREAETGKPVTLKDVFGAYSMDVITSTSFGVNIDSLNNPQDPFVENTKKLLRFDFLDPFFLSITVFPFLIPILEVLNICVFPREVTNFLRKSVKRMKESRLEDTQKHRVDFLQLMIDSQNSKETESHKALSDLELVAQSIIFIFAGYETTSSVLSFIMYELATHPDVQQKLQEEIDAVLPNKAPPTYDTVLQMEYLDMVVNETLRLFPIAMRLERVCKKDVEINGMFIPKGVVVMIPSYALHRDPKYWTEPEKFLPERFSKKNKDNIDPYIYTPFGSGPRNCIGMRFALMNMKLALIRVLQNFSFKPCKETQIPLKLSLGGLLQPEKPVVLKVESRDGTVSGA
Chain of Tumor necrosis factor (Homo sapiens) (P01375 whole entry, looked up): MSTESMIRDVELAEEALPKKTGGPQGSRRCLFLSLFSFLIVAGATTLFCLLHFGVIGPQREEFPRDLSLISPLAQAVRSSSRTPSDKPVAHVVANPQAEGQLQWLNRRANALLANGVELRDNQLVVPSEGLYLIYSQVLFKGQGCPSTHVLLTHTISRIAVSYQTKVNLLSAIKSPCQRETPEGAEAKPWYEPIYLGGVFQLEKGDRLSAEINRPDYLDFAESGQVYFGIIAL
Chain of Glucocorticoid receptor (Homo sapiens) (P04150 whole entry, looked up): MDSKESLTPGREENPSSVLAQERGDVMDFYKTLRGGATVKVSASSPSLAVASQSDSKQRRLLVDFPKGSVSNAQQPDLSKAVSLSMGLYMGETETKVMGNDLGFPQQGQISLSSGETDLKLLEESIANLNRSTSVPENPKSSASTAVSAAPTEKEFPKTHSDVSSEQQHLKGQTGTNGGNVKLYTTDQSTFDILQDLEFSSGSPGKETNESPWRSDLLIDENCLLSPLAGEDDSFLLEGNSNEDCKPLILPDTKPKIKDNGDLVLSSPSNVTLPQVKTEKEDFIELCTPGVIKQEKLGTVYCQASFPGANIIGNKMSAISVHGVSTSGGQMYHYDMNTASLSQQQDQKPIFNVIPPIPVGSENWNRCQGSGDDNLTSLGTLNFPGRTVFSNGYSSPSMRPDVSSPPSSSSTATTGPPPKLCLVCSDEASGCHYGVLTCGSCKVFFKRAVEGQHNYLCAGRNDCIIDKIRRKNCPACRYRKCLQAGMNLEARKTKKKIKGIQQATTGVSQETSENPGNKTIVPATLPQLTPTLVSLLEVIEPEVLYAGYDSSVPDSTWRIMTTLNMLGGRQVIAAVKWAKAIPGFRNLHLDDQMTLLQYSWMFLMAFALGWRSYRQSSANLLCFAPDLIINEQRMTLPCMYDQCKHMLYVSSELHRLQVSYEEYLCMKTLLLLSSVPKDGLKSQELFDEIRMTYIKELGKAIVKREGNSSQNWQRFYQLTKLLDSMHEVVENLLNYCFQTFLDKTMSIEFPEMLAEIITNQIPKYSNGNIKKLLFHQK
Chain of Voltage-gated inwardly rectifying potassium channel KCNH2 (Homo sapiens) (Q12809 whole entry, looked up): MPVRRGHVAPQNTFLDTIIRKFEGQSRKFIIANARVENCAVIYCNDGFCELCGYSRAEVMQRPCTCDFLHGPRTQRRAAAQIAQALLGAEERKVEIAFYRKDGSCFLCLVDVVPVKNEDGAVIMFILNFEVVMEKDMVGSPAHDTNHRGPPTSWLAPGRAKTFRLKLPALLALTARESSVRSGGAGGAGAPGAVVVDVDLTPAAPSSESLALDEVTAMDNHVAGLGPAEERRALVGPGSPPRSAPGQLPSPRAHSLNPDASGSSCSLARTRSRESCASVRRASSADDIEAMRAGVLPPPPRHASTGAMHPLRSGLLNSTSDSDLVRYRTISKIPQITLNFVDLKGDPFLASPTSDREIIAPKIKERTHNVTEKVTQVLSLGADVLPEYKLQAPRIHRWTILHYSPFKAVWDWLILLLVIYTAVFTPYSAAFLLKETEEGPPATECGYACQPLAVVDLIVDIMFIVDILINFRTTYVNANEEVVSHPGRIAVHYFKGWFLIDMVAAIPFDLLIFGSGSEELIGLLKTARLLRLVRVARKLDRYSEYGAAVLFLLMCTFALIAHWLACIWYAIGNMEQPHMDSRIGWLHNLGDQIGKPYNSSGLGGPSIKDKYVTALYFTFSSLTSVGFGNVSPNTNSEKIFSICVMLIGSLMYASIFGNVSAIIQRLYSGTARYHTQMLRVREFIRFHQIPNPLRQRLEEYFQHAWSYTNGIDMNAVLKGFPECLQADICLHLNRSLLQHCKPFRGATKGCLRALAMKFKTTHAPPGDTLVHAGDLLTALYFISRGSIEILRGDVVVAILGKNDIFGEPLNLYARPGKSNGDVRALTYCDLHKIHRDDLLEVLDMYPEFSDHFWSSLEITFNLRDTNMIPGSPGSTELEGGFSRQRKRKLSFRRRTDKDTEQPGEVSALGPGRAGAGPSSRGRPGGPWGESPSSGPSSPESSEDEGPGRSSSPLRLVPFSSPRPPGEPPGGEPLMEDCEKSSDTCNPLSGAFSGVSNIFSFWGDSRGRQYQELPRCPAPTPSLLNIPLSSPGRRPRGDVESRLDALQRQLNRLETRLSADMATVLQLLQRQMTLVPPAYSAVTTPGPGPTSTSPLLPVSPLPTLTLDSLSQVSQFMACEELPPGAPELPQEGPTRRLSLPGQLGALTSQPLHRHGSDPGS

For `C=CC(C)(O)CCCC(C)CCCC(C)CCCC(C)C` (configuration not stated), the Potency in assay [1] was > 92 µM. For the same compound, the activity change, negative = cytotoxicity in assay [2] is -10.5%. The Potency result in assay [3], in assay [4], in assay [6], in assay [7], in assay [8] and in [9] was “inactive” throughout. In addition, the Potency result in assay [10] and in assay [13] was “inactive” each time. Besides, the activation in assay [5] was 1.44%; in [11], -2.56%; in assay [12] it was -0.414%. Moreover, in assay [14], the call was inactive.
On to `CCOc1ccc2nc(N)sc2c1`, for which the Potency in [1] was > 92 µM. Moreover, the activity change, negative = cytotoxicity in assay [2] was -15.3%. Besides, the Potency entry in [3], in [4], in [8] and in [15] was “inactive” each time. Besides, the activation in assay [5] was -9.89%; in [11], -1.71%; in assay [12], -0.893%.
Consider `c1ccc(SCCSc2ccccc2)cc1`, for which the Potency in assay [16] and in assay [1] was > 92 µM each time. Moreover, in [2], the activity change, negative = cytotoxicity was -5.55%. For the same compound, the Potency result in [3], in assay [4], in [18], in assay [6], in assay [7] and in assay [8] was “inactive” throughout. In addition, the Potency entry in assay [13], in [19] and in assay [15] was “inactive” in each case. In addition, in assay [17], the call was inactive. The activation in [11] was -1.09%; in assay [12], -4.5%.
Consider `Nc1ccc(-c2ccc(N)c(O)c2)cc1O`, for which, in assay [16], the Potency was 32.3 µM (active). Also, the activity change, negative = cytotoxicity in [2] is -88.2% (active). Further, the Potency entry in [4], in [6], in [7], in assay [9], in assay [20] and in assay [19] was “inactive” throughout. Also, the Potency result in assay [15] is “inactive”. In addition, the compound was called inactive in [17] and in assay [14]. In addition, the activation in assay [5] was 0.0418%; in assay [11], 2.61%.
`C[Si](C)(C)Cl`: the Potency in [16] and in assay [1] was > 92 µM throughout. Moreover, the activity change, negative = cytotoxicity in assay [2] was -21.3%. For the same compound, the Potency result in [4], in assay [18], in assay [8], in assay [9], in [20] and in [13] was “inactive” each time. Further, the Potency entry in assay [19] and in [15] was “inactive” throughout. Besides, the activation is 10.5% in assay [5], -2.87% in [11] and 1.18% in [12]. For the same compound, the compound was called inactive in assay [14].
Regarding `O=C(Cl)c1ccc([N+](=O)[O-])cc1`, the Potency in [16] and in assay [1] was > 92 µM in each case. In addition, the activity change, negative = cytotoxicity in [2] is -20%. In addition, the Potency result in assay [4], in [18], in assay [8], in assay [9], in [10] and in assay [20] was “inactive” throughout. For the same compound, the Potency result in assay [13], in assay [19] and in assay [15] was “inactive” throughout. In addition, the result in assay [17] and in assay [14] was inactive. In addition, the activation in assay [5] was -2.19%; in assay [12], -1.16%.
